Assay [1] in a line: qHTS assay to identify aromatase inhibitors - cell viability counter screen (AID 743084).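 Also: cells stimulated with testosterone during compound exposure; nearly all actives have a fitted effect of over 55% in size.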
The target of assay [2] is Aryl hydrocarbon receptor (Homo sapiens) (UniProt P35869). Description: qHTS assay to identify small molecule that activate the aryl hydrocarbon receptor (AhR) signaling pathway (AID 743085). Also: nearly all actives have a fitted effect of over 15% in size. Also: potency is read from the fitted curve at half-maximal effect.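 As to activation: HG2L7.5c1 human HepG2 liver cells with stably integrated DRE-driven firefly reporter; series mostly up to about 70 µM.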 The method, boiled down:
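Measured in HG2L7.5c1 cells: CellTiter-Fluor signal (30 min incubation, 37C) for viability, then luciferase luminescence (30 min, room temperature). Compound contact time was 24 h at 37C, following a 5 h pre-incubation.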

For assay [3], the target named is Peroxisome proliferator-activated receptor gamma (Homo sapiens) (UniProt P37231). Description: qHTS assay to identify small molecule agonists of the peroxisome proliferator-activated receptor gamma (PPARg) signaling pathway (AID 743094; active = well fitted activation curve with a large enough effect in the signal ratio in the repeat runs, not every such curve was filed as active; the % refers to the signal ratio). The procedure, abridged:
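Stably transfected HEK293H cells (GeneBLAzer PPARg UAS-bla) were incubated with test substances for 17 h at 37C after a 5 h pre-incubation; beta-lactamase activity was then detected by FRET substrate fluorescence.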

The target is the same in assay [4]. Briefly: qHTS assay to identify small molecule antagonists of the peroxisome proliferator-activated receptor gamma (PPARg) signaling pathway (AID 743191; calls by dose curve; also: series mostly up to about 63 µM; nearly all actives have a fitted effect of over 30% in size). The procedure, abridged: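 GeneBLAzer PPARg UAS-bla HEK293H cells carrying a UAS-driven beta-lactamase reporter were plated at 3000 cells/well, preincubated 5 h at 37C, then given compound for 17 h at 37C; LiveBLAzer B/G FRET substrate was read after 1 h at room temperature.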

Assay [5] can be described thus: qHTS assay to identify small molecule antagonists of the peroxisome proliferator-activated receptor gamma (PPARg) signaling pathway - cell viability counter screen (AID 743194). Also: nearly all actives have a fitted effect of over 55% in size. The method, boiled down:
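PPARg-UAS-bla HEK293H cells were plated, rested 5 h at 37 C, then treated with compounds plus rosiglitazone (50 nM final) for 17 h at 37 C; viability was then read by CellTiter-Glo luminescence after 30 min at room temperature.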
(Quantitative high-throughput screening tests each substance at several concentrations.)

Assay [6] is described as follows: qHTS assay for small molecule agonists of the antioxidant response element (ARE) signaling pathway (AID 743202; active = well fitted activation curve with a large enough effect in the signal ratio in the repeat runs, not every such curve was filed as active; the % refers to the signal ratio). The method, boiled down: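 Read-out: LiveBLAzer B/G FRET substrate fluorescence after 2 h at room temperature, following 16 h compound treatment at 37 C of HepG2 cells carrying an ARE-driven beta-lactamase reporter.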
A short description of assay [7]: qHTS assay for small molecule agonists of the antioxidant response element (ARE) signaling pathway - cell viability counter screen (AID 743203; calls by dose curve; also: nearly all actives have a fitted effect of over 55% in size). The method, boiled down:
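Cells (ARE-bla HepG2, 2,000/well) receive DMSO-dissolved compounds after a 5 hrs rest. Plates incubate 16 hrs at 37C/5% CO2. CellTiter-Glo luminescence is then recorded after 30 min at room temperature.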

A short description of assay [8]: qHTS assay for small molecule activators of the heat shock response signaling pathway (AID 743210; active = well fitted activation curve with a large enough effect in the signal ratio in the repeat runs, with a control signal flat, not every such curve was filed as active; the % refers to the signal ratio; also: series mostly up to about 63 µM). The procedure, abridged: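 HSE-bla HeLa cells (beta-lactamase reporter under heat shock response elements) were exposed to compounds for 5 h at 37 C, then loaded with LiveBLAzer B/G FRET substrate for 2.5 h at room temperature before fluorescence reading.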
Assay [9] can be described thus: qHTS assay to identify small molecule that activate the aryl hydrocarbon receptor (AhR) signaling pathway - cell viability counter screen (AID 743086).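 Also: HepG2 liver cells carrying the AhR DRE luciferase reporter; series mostly up to about 70 µM; nearly all actives have a fitted effect of over 45% in size.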 The method, boiled down: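 HepG2-AhR-luc (HG2L7.5c1) cells, 4000/well, were preincubated 5 h at 37C, exposed to compound in qHTS format for 24 hr at 37C, then given CellTiter-Fluor for 30 min; viability was read as fluorescence in the reporter wells.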

Assay [10] can be described thus: qHTS assay for small molecule activators of the heat shock response signaling pathway - cell viability counter screen (AID 743209). Also: nearly all actives have a fitted effect of over 50% in size. The method, boiled down: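 Quantitative HTS format, Tox21 10K library. HeLa cells carrying an HSE-driven beta-lactamase reporter were treated 5 h at 37 C, then assessed for viability by CellTiter-Glo luminescence.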

Structures are written as SMILES. Records with an inconclusive call do not appear. A number with no mark means an inactive call. Active and inactive are the calls of the source. Unless noted, calls follow the shape of the dose curve; as a rule, active = well fitted curve in the direction sought with a large enough effect in the repeat runs; inconclusive = weak or mixed curves; inactive = no such curve, though single readings can be large; an effect the other way counts as inactive or inconclusive.
% is scaled to controls: 0 for no effect and ±100 for the full control effect.

Sequence of Aryl hydrocarbon receptor (Homo sapiens) (P35869 whole entry, looked up): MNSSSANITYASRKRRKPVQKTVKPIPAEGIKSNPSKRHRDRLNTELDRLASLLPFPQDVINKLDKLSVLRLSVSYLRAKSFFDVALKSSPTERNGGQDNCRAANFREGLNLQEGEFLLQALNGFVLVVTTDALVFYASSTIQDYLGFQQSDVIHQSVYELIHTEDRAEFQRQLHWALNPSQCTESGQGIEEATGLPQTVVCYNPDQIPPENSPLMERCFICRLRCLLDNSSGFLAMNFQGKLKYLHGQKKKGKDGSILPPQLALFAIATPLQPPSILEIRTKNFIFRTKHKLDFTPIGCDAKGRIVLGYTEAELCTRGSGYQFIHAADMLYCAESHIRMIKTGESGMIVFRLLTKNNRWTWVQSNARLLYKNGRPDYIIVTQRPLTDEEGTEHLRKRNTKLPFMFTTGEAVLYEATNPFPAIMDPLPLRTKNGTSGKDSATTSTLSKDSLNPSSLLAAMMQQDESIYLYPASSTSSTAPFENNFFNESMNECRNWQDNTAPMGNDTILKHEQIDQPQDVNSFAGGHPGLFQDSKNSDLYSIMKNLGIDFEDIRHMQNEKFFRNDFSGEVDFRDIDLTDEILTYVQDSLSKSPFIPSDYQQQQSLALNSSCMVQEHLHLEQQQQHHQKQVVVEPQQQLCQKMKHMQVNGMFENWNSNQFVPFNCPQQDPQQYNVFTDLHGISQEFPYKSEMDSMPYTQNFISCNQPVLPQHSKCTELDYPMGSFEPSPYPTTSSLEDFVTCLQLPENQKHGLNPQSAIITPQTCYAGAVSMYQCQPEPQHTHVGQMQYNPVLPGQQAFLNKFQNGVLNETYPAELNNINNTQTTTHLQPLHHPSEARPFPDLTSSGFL
Sequence of Peroxisome proliferator-activated receptor gamma (Homo sapiens) (P37231 whole entry, looked up): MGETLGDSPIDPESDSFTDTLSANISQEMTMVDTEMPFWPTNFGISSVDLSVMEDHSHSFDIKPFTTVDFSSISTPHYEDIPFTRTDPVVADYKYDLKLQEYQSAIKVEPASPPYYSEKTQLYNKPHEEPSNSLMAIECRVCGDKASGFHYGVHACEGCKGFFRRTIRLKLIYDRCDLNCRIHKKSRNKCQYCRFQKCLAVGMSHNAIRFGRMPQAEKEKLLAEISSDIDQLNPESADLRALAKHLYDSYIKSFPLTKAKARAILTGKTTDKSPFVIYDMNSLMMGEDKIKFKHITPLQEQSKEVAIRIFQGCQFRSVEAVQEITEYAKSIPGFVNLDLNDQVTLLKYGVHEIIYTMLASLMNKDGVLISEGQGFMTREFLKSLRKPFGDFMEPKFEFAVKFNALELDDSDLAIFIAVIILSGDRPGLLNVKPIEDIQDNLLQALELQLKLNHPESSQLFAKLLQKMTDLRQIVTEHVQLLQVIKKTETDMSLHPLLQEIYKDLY

As for `C[CH2][Ge]([Cl])([CH2]C)[CH2]C`, the Potency result in [1], in assay [2], in [4] and in assay [6] was “inactive” each time. Moreover, the compound was called inactive in [3], in [5], in [7] and in [8].
Regarding `O=C(O)c1ccccc1C(=O)Nc1ccc(S(=O)(=O)Nc2nccs2)cc1`, the Potency entry in assay [1], in [2], in assay [9], in assay [4] and in assay [6] was “inactive” in each case. Further, the compound was classed as inactive in [7] and in assay [8].
With `O=C(c1ccc2c(c1)C(=O)OC2=O)c1ccc2c(c1)C(=O)OC2=O`, the Potency result in [1], in assay [2], in assay [9] and in assay [6] was “inactive” throughout. Moreover, the outcome in assay [7] and in assay [8] was inactive.
Take `BrC/C=C/CBr`: the Potency result in assay [1], in [2] and in assay [4] was “inactive” throughout. For the same compound, the outcome in assay [3], in [5], in [7], in assay [10] and in assay [8] was inactive.
Consider `C[C@H]1O[C@H](O[C@H]2[C@H](O)[C@@H](O)[C@@H](O[C@H]3[C@H](O)[C@@H](O)[C@H](O)O[C@@H]3CO)O[C@@H]2CO)[C@H](O)[C@@H](O)[C@@H]1N[C@H]1C=C(CO)[C@@H](O)[C@H](O)[C@H]1O`, for which the Potency result in assay [1], in assay [2], in [9], in assay [4] and in [6] was “inactive” each time. The result in assay [5], in assay [7] and in assay [8] was inactive.
As for `CC(C)c1ccccc1O`, the Potency result in assay [1], in [2], in assay [9] and in assay [6] was “inactive” throughout. Further, the compound was called inactive in assay [5], in assay [7], in [10] and in assay [8].
Regarding `COCCOCCOCCOC`, the Potency entry in [1], in assay [2], in assay [4] and in assay [6] was “inactive” each time. The call in assay [3], in assay [5], in [7], in [10] and in assay [8] was inactive.
`C=COCCOCCOC=C`: the Potency entry in [1], in [2] and in assay [4] was “inactive” in each case. Further, the outcome in assay [3], in [5], in [7] and in [8] was inactive.
As for `CN[C@@H]1[C@@H](O)[C@@H](O[C@@H]2[C@H](O)[C@H](O[C@H]3OC(CN)=CC[C@H]3N)[C@@H](N)C[C@H]2N)OCC1(C)O` (stereo partly drawn), the Potency entry in assay [1], in assay [2] and in assay [6] was “inactive” throughout. Further, the result in assay [5], in assay [7] and in assay [10] was inactive.
On to `CC(C)(C)NCCO`, for which the Potency entry in assay [1], in [9], in [4] and in [6] was “inactive” in each case. For the same compound, the call in assay [3], in assay [5], in assay [7], in assay [10] and in assay [8] was inactive.
Take `Cc1ccc2c(c1)c1c3n2CCNC3CCC1` (stereo not drawn): the Potency result in assay [1] and in assay [6] was “inactive” throughout. For the same compound, in assay [2], the Potency was 10.6 µM (active). In addition, the outcome in [7] and in assay [10] was inactive.
Take `COC(OC)C(C)c1ccccc1` (stereo not drawn): the Potency result in assay [1], in [9] and in [4] was “inactive” each time. Also, the call in [3], in assay [5], in assay [7], in assay [10] and in assay [8] was inactive.
`O=C(/C=C/c1ccccc1)NCCO`: the Potency entry in assay [1], in assay [9] and in assay [6] was “inactive” each time. Also, the outcome in assay [3], in assay [5], in [7], in [10] and in assay [8] was inactive.
On to `O=[Si]=O`, for which the Potency entry in [1], in [9], in [4] and in assay [6] was “inactive” each time. In addition, the outcome in [3], in [5], in assay [7], in [10] and in assay [8] was inactive.
`O=S(=O)(O)CCO`: the Potency result in assay [1], in [9] and in assay [6] was “inactive” throughout. Further, the compound was called inactive in [3], in assay [5], in [7] and in [8].
In the case of `CO[Si](CCCCl)(OC)OC`, the Potency entry in assay [1] and in assay [2] was “inactive” each time. The outcome in assay [3], in assay [5], in [7] and in assay [10] was inactive.
As for `C=CCOc1c(Br)cc(C(C)(C)c2cc(Br)c(OCC=C)c(Br)c2)cc1Br`, the Potency entry in assay [1] and in assay [9] was “inactive” throughout. The outcome in assay [3], in assay [5], in [7] and in assay [10] was inactive.
Take `C=CCOc1c(Br)cc(Br)cc1Br`: the Potency entry in assay [1], in assay [9], in assay [4] and in assay [6] was “inactive” throughout. The outcome in assay [3], in assay [7], in assay [10] and in assay [8] was inactive.
As for `Cc1c(C(C)C)c(=O)n(-c2ccccc2)n1C`, the Potency entry in assay [1], in [2], in [4] and in [6] was “inactive” each time. The compound was classed as inactive in assay [5], in assay [7] and in [8].
On to `Cc1ccc(S(=O)(=O)NC(=O)NC2CCCCCCC2)cc1`, for which the Potency result in [1], in assay [2] and in [6] was “inactive” throughout. For the same compound, the call in [5], in [7], in assay [10] and in [8] was inactive.
On to `CC(C)(C)c1ccc(C=O)cc1`, for which the Potency entry in assay [1], in assay [2] and in [6] was “inactive” each time. Further, the compound was called inactive in assay [3], in [5], in assay [7] and in assay [10].
As to `CCNC(=O)/C=C/c1cccc(Br)c1`, the Potency result in assay [1], in [9], in assay [4] and in assay [6] was “inactive” in each case. Also, the call in assay [3], in assay [5], in assay [7] and in assay [8] was inactive.
Turning to `CCC(CO)CO`, the Potency entry in assay [1], in assay [2], in assay [4] and in [6] was “inactive” throughout. The call in assay [3], in [7], in assay [10] and in assay [8] was inactive.
Turning to `O=C(O)Cc1cccc(-c2cc(CCCCCCc3ccc(O[C@H]4O[C@H](CO)[C@@H](O)[C@H](O)[C@@H]4O)c(-c4cccc(CC(=O)O)c4)c3)ccc2O[C@H]2O[C@H](CO)[C@@H](O)[C@H](O)[C@@H]2O)c1`, the Potency result in [1] and in assay [9] was “inactive” in each case. Moreover, the call in [3] was inactive. Besides, the ratio activity, negative = inhibition in [4] is -5.32% [at 0.55 µM]. In addition, the activation in assay [6] is -7.76% [at 0.756 µM]; in assay [8], 0.0325% [at 0.55 µM]. Moreover, in assay [7], the viability change, negative = cytotoxic was -4.49% [at 0.756 µM]. Moreover, the activity change, negative = cytotoxicity in assay [10] is -0.941% [at 0.55 µM].

The record behind these values is PubChem BioAssay (Tox21).
